Laboratory results: PubChem BioAssay (NCI)
This is part of a sample that, as a whole, favours compounds with a hit. Of some 79,000 tested, about 15% had one in any assay. The source made the active and inactive calls. No stated cut-off is given here; in the data, active means growth inhibition above about 70%; inactive means the rest.

Key:
[1] = NCI Yeast Anticancer Drug Screen. Data for the rad52 strain (AID 147);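 further: 0% = growth of vehicle-treated control cultures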; conditions: S. cerevisiae rad52 mutant growth inhibition, hits give high values
Procedure, shortened: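 Read-out: growth inhibition versus vehicle-treated controls. Cells were a DNA repair-deficient yeast strain treated with compounds.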

[2] = NCI Yeast Anticancer Drug Screen. Data for the wt1 strain (AID 149);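 further: 0% = growth of vehicle-treated wt1 cultures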; conditions: S. cerevisiae wt1 strain (SPY 50644) growth inhibition, hits give high values
Procedure, shortened: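 wt1 yeast, compound-treated; % growth inhibition vs vehicle control.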

[3] = NCI Yeast Anticancer Drug Screen. Data for the rad50EPP+ strain (AID 151);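 further: 0% = growth of vehicle-treated control cultures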; conditions: S. cerevisiae rad50 mutant strain, hits give high values
Procedure, shortened: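 Growth inhibition read against vehicle controls in rad50EPP+ yeast, a strain altered in DNA damage repair, after compound exposure.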

[4] = NCI Yeast Anticancer Drug Screen. Data for the mgt1 strain (AID 153); conditions: S. cerevisiae mgt1 mutant growth inhibition, hits give high values
Procedure, shortened: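 mgt1 yeast grown with test compound; read-out is growth inhibition versus vehicle-treated cultures.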

[5] = NCI Yeast Anticancer Drug Screen. Data for the rad50 strain (AID 155);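 further: 0% = growth of vehicle-only cultures of the same strain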; conditions: S. cerevisiae rad50 strain growth inhibition, hits give high values
Procedure, shortened: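 Genetically altered yeast (DNA repair pathway); compound treatment; growth inhibition vs vehicle ctrl.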

[6] = NCI Yeast Anticancer Drug Screen. Data for the mec2-1 strain (AID 157); conditions: S. cerevisiae mec2-1 strain, hits give high values
Procedure, shortened: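 Yeast mec2-1 mutant treated with compound. Readout: growth inhibition vs vehicle controls.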

Measured: growth inhibition

CC(=O)O[C@H]1CC[C@@]2(C)C(=CC[C@@H]3C2CC[C@]2(C)C(=O)NC(=O)CC32)C1 (stereo not given in full)
inactive: [1]; at 1.2 µM -33% | [1]; at 3.7 µM -35% | [1]; at 11.0 µM -42% | [1]; at 33.0 µM -29% | [1]; at 100.0 µM -41% | [2]; at 1.2 µM -17% | [2]; at 3.7 µM -7% | [2]; at 11.0 µM -21% | [2]; at 33.0 µM -17% | [2]; at 100.0 µM -21% | [3]; at 1.2 µM -8% | [3]; at 3.7 µM 0% | [3]; at 11.0 µM 25% | [3]; at 33.0 µM 54% | [3]; at 100.0 µM 27% | [4]; at 1.2 µM -28% | [4]; at 3.7 µM -19% | [4]; at 11.0 µM 56% | [5]; at 1.2 µM -31% | [5]; at 3.7 µM -29% | [5]; at 5.0 µM (retest, dose inferred, filed as 0.5) -21% | [5]; at 11.0 µM -20% | [5]; at 33.0 µM -25% | [5]; at 50.0 µM (retest, dose inferred, filed as 5.0) -29% | [5]; at 50.0 µM 12.4% | [5]; at 100.0 µM -28% | [6]; at 1.2 µM -21% | [6]; at 3.7 µM -15%
active: [4]; at 33.0 µM 76% | [4]; at 100.0 µM 70%
